# Experimental data published in PubChem BioAssay AID1259418 (Broad Institute, 2018).
# About 840 (25%) of roughly 3,400 compounds were called active. Another 11% or so got no clear call; they are omitted.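 Rule for the calls: active = fitted half-maximal concentration of signal decrease at or below twice the sample's top tested concentration; inconclusive = flat curve between -70 and -30 percent, or poor fit; inactive = flat within 30 percent, signal rise, or potency above limit.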 Only a sample is shown. Potency and affinity values are given separately.
# Experiment: T. gondii growth inhibition with IFN-gamma, dose response, cell-based, ME49Luc, HeLa, luciferase, 72 h (AID 1259418)
# Conditions: T. gondii ME49Luc in IFN-y HeLa, hits give low values, -100% = high-dose IFN-γ control wells; at 19.5 µM unless noted
row,Structure (SMILES),max activity
1,COc1ccc(NC(=O)Nc2ccc(-c3nc(-c4ccccc4)co3)cc2)cc1OC,91.2% (inactive)
2,O=C(Cc1cccc(F)c1)N1CCC2(CC1)Nc1ccccc1-n1cccc12,9.66% [at 10 µM] (inactive)
3,COc1cc(NC(=O)Nc2ccc(-c3nc(-c4ccccc4)co3)cc2)cc(OC)c1OC,43.1% (inactive)
4,CCc1ccc2c(c1)cc(S(=O)(=O)c1ccccc1)c(=O)n2CC(=O)N1CCCCC1,9.02% [at 0.16 µM] (inactive)
5,CC(c1cc2ccccc2s1)N(O)C(N)=O (stereo not drawn),22.5% (inactive)
6,Cc1ccc2c(c1)cc(S(=O)(=O)c1ccccc1)c(=O)n2CC(=O)NCc1ccc(F)cc1,3.98% [at 10 µM] (inactive)
7,COc1ccc(-c2nc(Cn3nnc(-c4nc(-c5ccc(Cl)c(F)c5)no4)c3C)c(C)o2)cc1,-11.8% [at 10 µM] (inactive)
8,CCN1C(=O)CCc2cc(NC(=O)Cc3cccs3)ccc21,-9.98% [at 0.35 µM] (inactive)
9,Cc1ccc(-c2coc(-c3ccc(NC(=O)Nc4ccc(C)c(C)c4)cc3)n2)cc1,12% [at 2.6 µM] (inactive)
10,N#Cc1cccc(C(=O)N2CCC3C2CC(=O)N3Cc2ccncc2)c1 (stereo not drawn),25.6% (inactive)
11,CCN1C(=O)CCc2cc(NC(=O)c3cccc(C#N)c3)ccc21,-7.75% [at 0.16 µM] (inactive)
12,Cc1oc(-c2ccccc2)nc1Cn1nnc(-c2nc(-c3cccc(F)c3)no2)c1C,9.95% (inactive)
13,COc1ccc2c(c1)NC1(CCN(C(=O)Cc3ccccc3)CC1)c1cccn1-2,5.44% [at 0.35 µM] (inactive)
14,CCOc1ccc(NC(=O)COc2nc(CC)nc3ccccc23)cc1,16% [at 10 µM] (inactive)
15,Cc1ccc(S(=O)(=O)Nc2ccc3c(c2)C(=O)N([C@H](C)CO)C[C@H](C)[C@H](CN(C)Cc2ccc(C(F)(F)F)cc2)O3)cc1,19.4% [at 10 µM] (inactive)
16,CCOc1ccc(-c2nc3c(s2)CN(S(=O)(=O)c2ccccc2Cl)CC3)cc1,22.6% (inactive)
17,O=C(c1cccc(F)c1)N1CCC2(CC1)Nc1ccc(Cl)cc1-n1cccc12,9.53% [at 0.68 µM] (inactive)
18,CCOc1ccccc1NC(=O)CN1CCC2(CC1)N=C(c1ccc(F)cc1)C(=O)N2,13% (inactive)
19,Cc1nc(CCNC(=O)[C@H]2CCCN2S(=O)(=O)c2cccc(Cl)c2)cs1,-9.1% [at 0.35 µM] (inactive)
20,CCOc1ccc(-c2nc(CN(c3ccc(OC)cc3)S(=O)(=O)c3ccc(C)cc3)c(C)o2)cc1,8.75% [at 1.35 µM] (inactive)
21,Cc1ccc2c(c1C)-n1cccc1C1(CCN(C(=O)Cc3ccccc3)CC1)N2,4.08% [at 0.68 µM] (inactive)
22,CCOc1ccc(-c2nc(CN(c3ccccc3)S(=O)(=O)c3cccs3)c(C)o2)cc1OC,-33.6% [at 10 µM] (inactive)
23,CCOc1ccc(-c2nc(CN(c3ccc(C)cc3)S(=O)(=O)c3cccs3)c(C)o2)cc1OC,101% [at 10 µM] (inactive)
24,COc1ccccc1NC(=O)N1CCc2nc(-c3ccc(OC)c(OC)c3)sc2C1,6.68% [at 0.16 µM] (inactive)
25,C[C@]12CCC3=C4CCC(=O)C=C4CC[C@H]3[C@@H]1CC[C@@]2(O)CC#N,15.3% (inactive)

row,Structure (SMILES),max activity
1,Cc1ccc(N2CCC[C@]3(C(=O)O)CN(CCN(C)C)C[C@H]3C2)nn1,40.3% (inactive)
2,Cc1cccc(N2CCN(C(=O)c3ccc(-c4csc(C5CC5)n4)cc3)CC2)c1C,-9.59% [at 0.35 µM] (inactive)
3,COc1ccccc1NC(=O)CN1CCC2(CC1)N=C(c1cccc(C)c1)C(=O)N2,13.7% [at 0.35 µM] (inactive)
4,Cc1ccc(C2=NC3(CCN(CC(=O)Nc4ccc(Cl)cc4)CC3)NC2=O)cc1,19.9% [at 1.35 µM] (inactive)
5,CSc1cccc(NC(=O)CN2CCC3(CC2)N=C(c2ccc(Cl)cc2)C(=O)N3)c1,-30.9% (inactive)
6,COc1cccc(NC(=O)CN2CCC3(CC2)N=C(c2cccc(Cl)c2)C(=O)N3)c1,-20.4% [at 0.68 µM] (inactive)
7,Cc1ccccc1NC(=O)CN1CCC2(CC1)N=C(c1cccc(Cl)c1)C(=O)N2,-14.5% (inactive)
8,CSc1cccc(NC(=O)CN2CCC3(CC2)N=C(c2cccc(F)c2)C(=O)N3)c1,27.3% (inactive)
9,COc1ccc(NC(=O)CN2CCC3(CC2)N=C(c2ccc(C)cc2)C(=O)N3)c(OC)c1,-8.99% [at 5 µM] (inactive)
10,COc1ccc(C2=NC3(CCN(CC(=O)Nc4cccc(Cl)c4)CC3)NC2=O)cc1,-14.8% [at 2.6 µM] (inactive)
11,COc1cccc(NC(=O)Nc2ccc(-c3nc(-c4cc(C)ccc4C)co3)cc2)c1,10.1% [at 0.16 µM] (inactive)
12,CN(C)CCO[C@@H]1CN(C(=O)Cc2ccsc2)[C@H]2CCCO[C@@H]12,38.7% (inactive)
13,Cc1cccc(NC(=O)CN2CCC3(CC2)N=C(c2ccc(Cl)cc2)C(=O)N3)c1,17.4% (inactive)
14,Cc1[nH]c2ccccc2c1C(=O)C(=O)NC1CC(=O)N(c2cccc(F)c2)C1 (stereo not drawn),13.3% [at 0.35 µM] (inactive)
15,COc1ccc(C)cc1Nc1nc(-c2ccc(Cl)cc2)nc2ccccc12,-11.5% [at 2.6 µM] (inactive)
16,Clc1ccc(-c2nc(N3CCc4ccccc43)c3ccccc3n2)cc1,-11.3% (inactive)
17,COc1ccc2c(c1)NC1(CCN(C(=O)c3ccc(C)c(C)c3)CC1)c1cccn1-2,-9.14% [at 2.6 µM] (inactive)
18,CCc1ccc(NC(=O)N2CCN(Cc3nc(-c4ccccc4C)oc3C)CC2)cc1,20.1% [at 0.16 µM] (inactive)
19,Cc1oc(-c2ccccc2)nc1Cn1nnc(-c2nc(-c3ccc(F)c(Br)c3)no2)c1C,9.89% (inactive)
20,COc1cccc(NC(=O)CN2CCC3(CC2)N=C(c2ccc(Cl)cc2)C(=O)N3)c1,-17.6% [at 1.35 µM] (inactive)
21,Cc1cccc(CN2CCC(CNc3nc(-c4ccc(Cl)cc4)nc4ccccc34)CC2)c1,-45.1% [at 0.35 µM] (inactive)
22,COc1ccc(-c2nc(NCC3CCN(Cc4ccccc4F)CC3)c3ccccc3n2)cc1,-29.4% (inactive)
23,COc1ccc(-c2nc(NCc3ccc(C)cc3)c3ccccc3n2)cc1,-20.6% [at 5 µM] (inactive)
24,COc1ccc(-c2nc(NCc3ccc(F)cc3)c3ccccc3n2)cc1,18.6% [at 1.35 µM] (inactive)
25,COc1ccc(-c2nc(NCC3CCN(Cc4ccc(Cl)cc4)CC3)c3ccccc3n2)cc1,14.4% [at 2.6 µM] (inactive)

row,Structure (SMILES),max activity
1,CSc1ccc(-c2noc(-c3nnn(Cc4nc(-c5ccc(C)cc5)oc4C)c3C)n2)cc1,4.87% (inactive)
2,COc1cc(C(=O)N2CCC3(CC2)Nc2ccc(C)c(C)c2-n2cccc23)cc(OC)c1OC,7.01% [at 0.16 µM] (inactive)
3,COc1cccc(S(=O)(=O)N2CC[C@@H]3[C@H]2c2cc(C#Cc4cccnc4)ccc2N[C@@H]3CO)c1,31.2% [at 5 µM] (inactive)
4,Cc1cccc(-c2ccc(C3[C@H]4CNC[C@@H]3N4Cc3cccc(F)c3)cc2)c1 (stereo partly drawn),19.8% (inactive)
5,N#C[C@H]1N[C@@H](CO)[C@H]1c1ccc(C#CC2CCCCC2)cc1,49.7% (inactive)
6,Fc1cccc(-c2ccc(C3[C@H]4CNC[C@@H]3N4Cc3cncnc3)cc2)c1 (stereo partly drawn),50.5% (inactive)
7,O=C(C1CCOCC1)N1CC(=O)N2[C@@H](CO)[C@@H](c3ccc(C#CC4CCCCC4)cc3)[C@@H]2C1,25.9% [at 10 µM] (inactive)
8,O=C(Nc1ccccc1)Nc1ccc(-c2nc(-c3ccccc3)co2)cc1,51.3% (inactive)
9,COc1cccc(-c2nc3c(s2)CN(S(=O)(=O)c2ccc(OC)c(OC)c2)CC3)c1,6.21% [at 10 µM] (inactive)
10,COc1ccccc1-c1nc(C)c(-c2ccc(SCc3ccc(C)cc3)nn2)s1,-14.3% (inactive)
11,COc1ccc(C(=O)N2CCC[C@@H]2C(=O)NCCc2csc(-c3ccccc3)n2)cc1,-13.9% (inactive)
12,CCc1ccc(S(=O)(=O)N2CCc3nc(-c4ccc(OC)cc4)sc3C2)cc1,9.57% (inactive)
13,CCOc1ccc(CC(=O)N2CCC3(CC2)Nc2ccc(C)c(C)c2-n2cccc23)cc1OCC,-7.59% [at 0.35 µM] (inactive)
14,CCC(CC)C(=O)N1CCC(C(=O)NCCc2csc(-c3ccccc3)n2)CC1,5.84% [at 5 µM] (inactive)
15,COc1ccc(C(=O)Nc2ccc3c(c2)CCC(=O)N3C)c(C)c1,42.4% (inactive)
16,N#C[C@H]1[C@H](c2ccc(C#Cc3ccccc3F)cc2)[C@@H](CO)N1C(=O)c1cccnc1,-13.1% [at 2.35 µM] (inactive)
17,COc1cccc(C#Cc2ccc([C@H]3[C@@H](C#N)N(C(=O)c4ccccn4)[C@@H]3CO)cc2)c1,11.2% [at 10 µM] (inactive)
18,CCOC(=O)C1CCC(CNC(=O)Nc2ccc(-c3nc(-c4ccccc4)co3)cc2)CC1 (stereo not drawn),-11.7% [at 5 µM] (inactive)
19,N#CCSC1=Nc2ccccc2C2=NC(CC(=O)NCc3ccc(F)cc3)C(=O)N12 (stereo not drawn),44.3% (inactive)
20,COc1ccc(CNC2=NCCNC23CCN(S(=O)(=O)c2ccc4c(c2)CCCC4)CC3)cc1,-31.9% (inactive)
21,Cc1cccc(CNC2=NCCNC23CCN(S(=O)(=O)c2ccc4c(c2)CCCC4)CC3)c1,20.3% [at 10 µM] (inactive)
22,O=S(=O)(c1ccc2c(c1)CCCC2)N1CCC2(CC1)NCCN=C2NCc1cc(F)cc(F)c1,16.7% (inactive)
23,Cc1nc(-c2ccc(F)cc2)sc1-c1ccc(SCc2cccc3ccccc23)nn1,-8.89% [at 10 µM] (inactive)
